# In PubChem BioAssay:
# Activity calls are given as the source filed them. Unless noted, the rule behind the calls is not given here.
# Legend:
# [1] = tested on: XIP peptide (Xip251-270) binding; assay: XIP fragment 251-270 binding compounds – biochemical, small-molecule microarray, fluorescence 635/667 nm, 0.1 µg/mL protein, primary screen (AID 1182); settings: fluorescent protein binding, 635 nm, higher = more signal, called active from +8 up or from −8 down
# XIP peptide (Xip251-270) = assay: compounds binding XIP fragment 251-270 – biochemical, small-molecule microarray, fluorescence 635/667 nm, 0.5 µg/mL protein, primary screen (AID 1183); settings: fluorescence 635 nm, higher = more signal
# [2] = blood-stage malaria parasite viability loss – strain 3D7, DAPI fluorescence, 100 nL, primary screen (AID 1184);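 note: parasites grown inside human red blood cells in medium with human serum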; settings: P. falciparum 3D7 growth, 3 d, higher = more signal
# [3] = biological target: Homeobox protein Hox-A13 (Mus musculus) (UniProt Q62424); assay: disruptors of Hoxa13 oligonucleotide interaction – biochemical, fluorescence polarization, labeled oligonucleotide, primary screen (AID 1185); settings: Hoxa13:DNA binding, 15 min, higher = more signal, called active from +8 up or from −8 down
# [4] = blockers of DNA damage checkpoint Chk1 activation – imaging, HeLa, hydroxyurea, phospho-Chk1 antibody, percent positive cells, primary screen (AID 1186); settings: hydroxyurea-induced phospho-Chk1 immunofluorescence imaging, higher = more signal
# [5] = blockers of DNA damage checkpoint Chk1 activation – imaging, HeLa, hydroxyurea, phospho-Chk1 nuclear intensity, primary screen (AID 1187); settings: hydroxyurea-induced phospho-Chk1 immunofluorescence imaging, higher = more signal
# Homeobox protein Hox-A13 (Mus musculus), sequence (Q62424 whole entry, looked up): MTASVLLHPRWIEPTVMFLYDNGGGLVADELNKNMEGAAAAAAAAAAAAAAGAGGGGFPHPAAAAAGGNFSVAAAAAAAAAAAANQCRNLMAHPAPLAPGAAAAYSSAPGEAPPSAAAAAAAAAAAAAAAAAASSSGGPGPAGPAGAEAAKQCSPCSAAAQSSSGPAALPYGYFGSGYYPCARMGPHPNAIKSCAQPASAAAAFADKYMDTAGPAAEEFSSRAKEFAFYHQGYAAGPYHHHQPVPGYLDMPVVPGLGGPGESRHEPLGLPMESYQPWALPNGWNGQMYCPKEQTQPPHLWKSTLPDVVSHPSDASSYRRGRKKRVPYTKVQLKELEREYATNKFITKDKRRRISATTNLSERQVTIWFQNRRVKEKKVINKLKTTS
Structure (SMILES),composite z-score [1],composite z-score (XIP peptide (Xip251-270)),z-score [2],z-score [3],z-score [4],z-score [5]
COC(=O)[C@@]1(Cc2ccc(OC)cc2)[C@H]2c3cc(C(=O)N4CCCC4)n(Cc4ccccc4)c3C[C@H]2CN1C(=O)c1ccccc1,0.738 (inactive),0.0127,-1.5,-3.78 (inactive),0.212 (inactive),0.07 (inactive)
CN1C(=O)C2C=CC(C(O)c3ccc(-c4ccccc4)s3)N(N(c3ccccc3)c3ccccc3)C2C1=O (configuration not stated),0.254 (inactive),0.322,0.33,0.329 (inactive),0.288 (inactive),-0.108 (inactive)
C#CCN(CC1=CCCCC1)[C@H](c1ccccc1Br)[C@@H](O)Cc1ccccc1,0.0838 (inactive),-0.43,0.47,-0.843 (inactive),-0.164 (inactive),-0.155 (inactive)
O=C(NCc1ccc(F)cc1)[C@H]1C[C@H]2C(=O)N[C@@H](Cc3ccccc3)C(=O)N2[C@H]1c1ccc(O)cc1,0.114 (inactive),0.832,-0.237,-1.6 (inactive),-0.762 (inactive),-0.352 (inactive)
C=CCOC(=O)[C@@H]1[C@H]2C(=O)O[C@H](c3ccccc3)[C@H](c3ccccc3)N2[C@H](c2ccc(OCCOC(=O)[C@@H]3C[C@@H]4C(=O)N5CCC[C@H]5C(=O)N4[C@@H]3c3ccc(O)cc3)cc2)[C@@]12C(=O)Nc1ccc(I)cc12,0.393 (inactive),0.533,-1.85,1.38 (inactive),-0.946 (inactive),-0.3 (inactive)
COc1ccc(C(O)C2C=CC3C(=O)N(c4ccccc4)C(=O)C3N2Nc2ccc(C(C)C)cc2)cc1OCc1ccccc1 (configuration not stated),0.658 (inactive),0.8,0.1,-0.47 (inactive),-0.309 (inactive),-0.472 (inactive)
COC(=O)[C@@]1(Cc2ccc(F)cc2)[C@H]2c3cc(C(=O)N4CCCC4)n(Cc4ccc(C)o4)c3C[C@H]2CN1C(=O)c1ccccc1,0.205 (inactive),0.705,-1.14,-4.22 (inactive),-0.289 (inactive),-0.163 (inactive)
C=CCNC(=O)[C@H]1[C@@H]2C(=O)O[C@@H](c3ccccc3)[C@@H](c3ccccc3)N2[C@@H](c2ccc(OCCO)cc2)[C@]12C(=O)Nc1ccc(C#CC3=CCCCC3)cc12,0.116 (inactive),0.731,-1.19,3.25 (inactive),0.151 (inactive),0.359 (inactive)
COc1ccc([C@H]2C[C@H]3C(Br)=C[C@@H]2C(=O)[C@]32CO2)cc1,-0.244 (inactive),-0.22,-0.518,-0.444 (inactive),0.0297 (inactive),-0.237 (inactive)
CC(C)(C)OC(=O)CC[C@]1(C(=O)O)N=C(c2ccc(OCCCO)cc2)O[C@H]1c1ccccc1N=[N+]=[N-],1.25 (inactive),0.907,-0.164,-5.39 (inactive),0.0751 (inactive),-0.136 (inactive)
C=CCNC(=O)[C@@H]1[C@H]2C(=O)O[C@H](c3ccccc3)[C@H](c3ccccc3)N2[C@H](c2ccc(OCCO)cc2)[C@@]12C(=O)Nc1ccc(C#Cc3ccc(OC)cc3)cc12,1.37 (inactive),0.792,-2.28,-1.61 (inactive),0.166 (inactive),0.143 (inactive)
CCCCN1CC=CC23O[C@@H]4C=CCOC(=O)[C@@H]4[C@H]2C(=O)N(CCCCCO)[C@@H]3C1=O (some centres not stated),-0.338 (inactive),0.0889,-0.198,-3.39 (inactive),-0.0035 (inactive),-0.504 (inactive)
O=C1O[C@H](c2ccccc2)[C@H](c2ccccc2)N2[C@H]1[C@@H](C(=O)Nc1nc3ccccc3s1)[C@]1(C(=O)Nc3ccc(C#CCCO)cc31)[C@H]2c1ccc(OCCO)cc1,0.497 (inactive),0.769,-1.19,1.37 (inactive),-0.239 (inactive),-0.262 (inactive)
COc1ccc([Si](C)(C)[C@H]2[C@H](CCn3cc([C@H](O)c4ccccc4)nn3)O[C@@]3(C(=O)N(Cc4cccc(N5CCOC5=O)c4)c4ccccc43)[C@@H]2C)cc1,-0.44 (inactive),0.548,-1.54,-3.83 (inactive),-0.056 (inactive),0.324 (inactive)
C[C@@H]1ON(c2cccc(C(=O)OC(C)(C)C)c2)[C@H](c2ccc(Br)cc2)[C@H]1C(=O)N1C(=O)OC[C@H]1Cc1ccccc1,0.543 (inactive),0.615,-0.829,-0.923 (inactive),0.0511 (inactive),0.176 (inactive)
COc1ccc([Si](C)(C)[C@H]2[C@H](CCO)O[C@@]3(C(=O)N(Cc4ccc(N5C(=O)COc6ccccc65)cc4)c4ccccc43)[C@@H]2C)cc1,0.0409 (inactive),0.254,-1.95,-0.911 (inactive),-0.661 (inactive),-1.02 (inactive)
CCOc1cc(C(O)C2C=CC3C(=O)N(c4ccccc4)C(=O)C3N2Nc2ccccc2)ccc1O (configuration not stated),0.497 (inactive),0.221,-0.033,-4.03 (inactive),-0.516 (inactive),-0.835 (inactive)
CCCC[C@H]1OB(O)C[C@H]2C1=C(COc1ccccc1)C[C@H]1C(=O)N(C)C(=O)[C@H]12,-0.146 (inactive),-0.544,1.68,-4.62 (inactive),-0.267 (inactive),0.201 (inactive)
CC(CO)N1C(=O)[C@@H]2C3C(=O)OCCC/C=C\[C@H]3OC23C=CCN(c2ccc4ccccc4c2)C(=O)[C@@H]13 (some centres not stated),0.372 (inactive),0.0016,0.252,-3.77 (inactive),-0.663 (inactive),-0.182 (inactive)
COCCCNC(=O)C1N=C(c2ccc(OCCCO)cc2)N(c2ccccc2)O1 (configuration not stated),1.84 (inactive),0.779,-0.572,-2.25 (inactive),-0.0836 (inactive),0.164 (inactive)
Cc1ccc(S[C@]2(C(=O)NCC(C)C)CC(=O)N(Cc3cc(C(F)(F)F)cc(C(F)(F)F)c3)[C@@H]2c2ccc(CO)cc2I)cc1,0.861 (inactive),0.569,-0.433,-2.28 (inactive),0.208 (inactive),0.473 (inactive)
COc1ccc(NN2C(C(O)c3ccc([N+](=O)[O-])cc3)C=CC3C(=O)N(C4CCCCC4)C(=O)C32)cc1 (configuration not stated),-0.025 (inactive),-0.0788,-0.0215,-3.73 (inactive),-0.414 (inactive),-0.331 (inactive)
[N-]=[N+]=NCc1ccccc1[C@H]1OC(c2ccc(OCCCO)cc2)=N[C@@]1(Cc1ccccc1)C(=O)NCc1ccccc1,0.212 (inactive),0.471,-2.49,2.55 (inactive),-0.287 (inactive),-0.083 (inactive)
COCCOC(=O)N1C(=O)[C@@]2(c3cc(C#CCNC(N)=O)ccc31)[C@H](C(=O)NC[C@H](O)c1ccccc1)[C@H]1C(=O)O[C@H](c3ccccc3)[C@H](c3ccccc3)N1[C@@H]2c1ccccc1OCCO,0.0808 (inactive),0.689,-0.411,-1.65 (inactive),0.0441 (inactive),0.0861 (inactive)
COC(=O)[C@@]1(Cc2ccccc2)[C@H]2c3cc(C(=O)N4CCCC4)n(Cc4nc5ccccc5[nH]4)c3C[C@H]2CN1C(=O)c1ccccc1,1.33 (inactive),0.213,-1.65,-3.97 (inactive),-1.01 (inactive),-0.881 (inactive)
CCCC[C@@H]1C[C@H]1[C@@H](NC(=O)c1ccco1)c1ccc(Cl)cc1,0.593 (inactive),-0.111,-0.727,-3.18 (inactive),-0.522 (inactive),-0.995 (inactive)
COc1ccc(C(O)C2C=CC3C(=O)NC(=O)C3N2Nc2ccccn2)cc1 (configuration not stated),-1.2 (inactive),0.658,0.557,-1.88 (inactive),0.723 (inactive),0.51 (inactive)
